Test results published in PubChem BioAssay AID485273 (Sanford-Burnham Center for Chemical Genomics, 2010).
Among all 330,000 compounds or so, about 1,500 (0.45%) were called active. Rule as the data show it: active = inhibition above about 45% (passing the limit was not always enough); inconclusive = no clear call, values can overlap the other calls. This excerpt belongs to a sample that is enriched for actives.

target: Ubiquitin-conjugating enzyme E2 N (Homo sapiens) (UniProt P61088); test: blockers of UBC13 ubiquitin chain synthesis – biochemical, TR-FRET, uHTS, primary screen (AID 485273); conditions: UBC13 polyubiquitin chain formation, at 20 µM, stronger effect = higher value
Sequence (P61088 whole entry, looked up): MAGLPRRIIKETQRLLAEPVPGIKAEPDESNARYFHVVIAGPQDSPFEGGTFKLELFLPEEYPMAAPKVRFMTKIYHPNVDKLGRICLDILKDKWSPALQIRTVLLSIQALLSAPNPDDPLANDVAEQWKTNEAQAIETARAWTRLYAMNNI

Row | SMILES | inhibition
1 | CCOC(=O)c1c(C)c(C(=O)N2CCC3(CC2)OCCO3)c(C)n1CC | -14.5% (inactive)
2 | CCCC[N+]1(C)C2CC(OC(=O)C(CO)c3ccccc3)CC1C1OC12 (stereo not given) | 1.6% (inactive)
3 | CNCC(O)c1cc(F)c(OCc2ccccc2)c(OCc2ccccc2)c1F (stereo not given) | 69.2% (active)
4 | CCN(N=Nc1nonc1OC)c1nonc1OC | -6.3% (inactive)
5 | O=C1NC(=O)C(CCc2ccccn2)(Cc2cccc(Cl)c2Cl)C(=O)N1c1ccc(Br)cc1 (stereo not given) | 0.9% (inactive)
